Screens deposited in PubChem BioAssay by National Center for Advancing Translational Sciences (NCATS).
The list is not random: actives were taken first. Their share in the collection is about 2.3%.
Pol beta inh: blocks human DNA polymerase beta activity; Pol beta primer extension/strand displacement, fluorescence kinetic; Potency, µM (top dose mostly 114 µM), for the others: at the highest dose activity change, negative = inhibition, usual class: inhibitors; 1.3% of 340,000 active; AID 485314; also: % is scaled to controls: 0 for no effect and ±100 for the full control effect
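Preincubation: enzyme (10 nM) with compound, 15 min, RT. Reaction: substrate added to 50 nM final. Reads: 0 and 10 min. Analysis: normalized, Hill fit.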
Pol iota inh: DNA polymerase iota (human) inhibition | Q9UNA4 | Pol iota fluorescent replication assay, 10 min | Potency, µM (titrated, usually from 115 µM), without a hit: at the top dose activity, negative = inhibition, most hits filed as inhibitors | 1% of 390,000 active | AID 588590
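Fluorescent replication assay read twice, at 0 min and 10 min after adding 50 nM (final) substrate. Enzyme (10 nM) and compounds were first incubated 15 min at room temperature; enzyme-free buffer wells were negative controls.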
Pol eta inh-1: inhibitors of human DNA polymerase eta; Q9Y253; recombinant Pol eta, fluorescent DNA replication assay; Potency, µM (top dose mostly 114 µM), without a hit: at the top dose activity change, negative = inhibition, actives largely listed as inhibitors; 1.2% of 390,000 active; AID 588591; also: % is scaled to controls: 0 for no effect and ±100 for the full control effect
Target sequence (Q9Y253 whole entry, looked up): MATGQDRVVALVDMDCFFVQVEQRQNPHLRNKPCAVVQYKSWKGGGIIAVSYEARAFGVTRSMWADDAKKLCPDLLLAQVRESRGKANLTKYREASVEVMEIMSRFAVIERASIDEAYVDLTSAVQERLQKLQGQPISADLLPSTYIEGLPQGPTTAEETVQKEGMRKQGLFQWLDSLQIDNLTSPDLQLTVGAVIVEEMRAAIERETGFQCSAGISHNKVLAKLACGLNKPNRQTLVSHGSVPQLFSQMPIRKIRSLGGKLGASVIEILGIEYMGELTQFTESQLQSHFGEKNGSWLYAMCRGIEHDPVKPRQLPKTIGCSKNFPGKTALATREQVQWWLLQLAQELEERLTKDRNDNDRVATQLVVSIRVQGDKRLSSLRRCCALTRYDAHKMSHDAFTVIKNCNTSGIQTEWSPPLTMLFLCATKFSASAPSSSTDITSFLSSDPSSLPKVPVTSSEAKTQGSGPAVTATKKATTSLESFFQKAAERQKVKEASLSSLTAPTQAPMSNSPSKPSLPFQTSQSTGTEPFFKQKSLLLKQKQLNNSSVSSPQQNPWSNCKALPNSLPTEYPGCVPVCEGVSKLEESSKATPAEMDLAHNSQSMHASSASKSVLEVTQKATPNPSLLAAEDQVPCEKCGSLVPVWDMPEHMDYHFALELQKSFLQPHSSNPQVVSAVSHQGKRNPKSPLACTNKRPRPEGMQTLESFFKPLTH
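Pol eta at 10 nM preincubated with compounds 15 min at room temperature; reaction started with fluorescent substrate (50 nM final) and read kinetically at 0 and 10 min.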
WRN inhibitor: WRN helicase (human) inhibition; Q14191; WRN helicase unwinding, fluorescent forked duplex, kinetic; Potency, µM (titrated, usually from 114 µM), for inactives: top-dose activity change, negative = inhibition, actives largely listed as inhibitors; 0.46% of 360,000 active; AID 651768; also: % is scaled to controls: 0 for no effect and ±100 for the full control effect; nearly all actives have a fitted effect of over 55% in size
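WRN at 20 nM final preincubated with compound 15 min at room temperature; reaction started with 100 nM fluorophore/quencher forked duplex oligonucleotide and 2 mM ATP final. Unwinding followed kinetically by red fluorescence (ex 525, em 598 nm).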
Pol kappa inh-1: blocks human DNA polymerase kappa activity | Q9UBT6 | purified Pol kappa, fluorescent DNA synthesis assay, 10 min | Potency, µM (series often up to 107 µM), for inactives: at the highest dose activity, negative = inhibition, actives largely listed as inhibitors | 0.53% of 400,000 active; also: % is scaled to controls: 0 for no effect and ±100 for the full control effect
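Enzyme at 10 nM met test compounds for 15 min at room temperature. Substrate addition (50 nM final) began the reaction, which was monitored by fluorescence at 0 and 10 min.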
Pol kappa inh-2: Pol kappa (human) inhibition, cherry-pick confirmation; shares compounds with Pol eta inh-1; purified Pol-kappa, fluorescent strand-displacement substrate; Potency, µM, hits mostly inhibitors; 76% of 920 active
Pol eta inh-2: confirmation of human DNA polymerase eta inhibitors. shares compounds with Pol eta inh-1. Pol eta primer extension, TAMRA/BHQ fluorescence, 10 min. Potency, µM, hits mostly inhibitors. 64% of 2,600 active. AID 720502
Numbers without * were called inactive; ? = inconclusive; nt = no result given; [ ] = another dose, or the depositor's remark. Calls follow the shape of the dose curve; as a rule, active = well fitted curve in the direction sought with a large enough effect; inconclusive = small, poorly fitted or top-dose-only effect, or another doubt; inactive = no such curve, though single readings can be large; an effect the other way counts as inactive or inconclusive. Potency is read from the fitted curve at half-maximal effect.

SMILES | Pol beta inh | Pol iota inh | Pol eta inh-1 | WRN inhibitor | Pol kappa inh-1 | Pol kappa inh-2 | Pol eta inh-2
Cc1cc(C(=O)C(=O)Nc2nnc(C(C)C)s2)c(C)n1-c1ccccc1 | 12% | 11% | 40µM* | nt | -4% | 21* | ?
Cc1ccccc1CN1C(=O)c2ccccc2Sc2ccc(C(=O)NCCc3ccccc3)cc21 | 3% | 6% | -10% | nt | -9%[60.1 µM] | nt | nt
COc1ccc(N2CCN(C(=O)c3cccc(NC(=O)c4nsc5ccccc45)c3)CC2)cc1 | 6% | -7% | -12% | nt | -12%[60.1 µM] | nt | nt
CSc1cccc(N2CC(C(=O)N(CC(C)C)c3c(N)n(Cc4ccccc4)c(=O)[nH]c3=O)CC2=O)c1 (centres undefined) | nt | ? | 25µM* | -10%[11.6 µM] | ? | nt | ?
Cc1cc(NS(=O)(=O)c2ccc(NC(=O)/C=C/c3ccc(C)o3)cc2)nc(C)n1 | 9% | -67% | 45µM* | -16%[11.6 µM] | -33% | nt | 76*
Cc1oc(C(=O)O)cc1CSCc1ccoc1C(=O)O | -16% | ? | 3.2µM* | -25%[57.1 µM] | ? | nt | 30*
Cc1cccc(NC(=O)c2c(NC(=O)C(F)(F)F)sc3c2CCCCC3)c1 | ? | ? | 45µM* | nt | -21% | 67* | nt
COc1ccccc1NC(=O)c1cc2cc3ccc(OC)c(Cl)c3nc2s1 | 2.8µM* | -27% | ? | nt | -9%[60.1 µM] | 21* | ?
CN(C)c1ccc(CCC2C=Cc3ccccc32)cc1 (centres undefined) | nt | 2% | nt | nt | -4% | nt | nt
CCOc1cc(CO)cc(Br)c1OCC(=O)O | nt | ? | 16µM* | ? | -34% | nt | 85*
CSc1ccc(C2C(C#N)=C(N)Oc3c2ccc(=O)c2c(C)oc(C)c32)cc1 (centres undefined) | ? | ? | 11µM* | ? | 50µM* | nt | ?
COc1ccc(N2CCN(C(=O)C3CCN(S(=O)(=O)c4cccc5nonc45)CC3)CC2)cc1 | 7% | 15% | -12% | nt | -11%[60.1 µM] | nt | nt
O=C(/C=C/c1ccco1)c1cccc([N+](=O)[O-])c1 | nt | 50µM* | 20µM* | ? | ? | nt | ?
COc1cc(/C=C2/SC(N)=NC2=O)ccc1Oc1ccc([N+](=O)[O-])cc1[N+](=O)[O-] | -19% | 164% | -21% | -22% | -1% | nt | nt
Cc1cc(C)c(NC(=O)CSc2ncc(S(=O)(=O)c3ccc(C(C)(C)C)cc3)c(=O)[nH]2)c(C)c1 | 0% | -3% | -9% | nt | 3% | nt | nt
CCCSc1nc2c([nH]c3ccccc32)c(=O)n1C | -18% | 18% | -24% | nt | -2%[60.1 µM] | nt | nt
CC1CC(C)CN(C(=O)COC(=O)CCC(=O)c2cccs2)C1 (centres undefined) | nt | -12% | -12% | 7% | -7% | nt | nt
N#Cc1c(NC(=O)c2ccc(Cn3cc(Br)cn3)o2)sc2c1CCCCC2 | -25% | ? | ? | -19% | -3% | nt | nt
O=C(O)c1cccc(NS(=O)(=O)c2ccc(-c3ccc(S(=O)(=O)Nc4cccc(C(=O)O)c4)cc3)cc2)c1 | ? | ? | ? | -9% | 50µM* | 21* | ?
COc1cccc(NC(=O)Cn2c(=O)n(CCCCC(=O)NCc3ccc4c(c3)OCO4)c(=O)c3ccccc32)c1 | -5% | 12% | -15% | nt | 8% | nt | nt
C#Cc1ccc2c(c1)C(=O)N(C)Cc1c(C(=O)OCCCOC(=O)c3ncn4c3CN(C)C(=O)c3cc(C#C)ccc3-4)ncn1-2 | nt | nt | nt | nt | -2%[60.1 µM] | nt | nt
COc1ccc(N=C2NC(=O)/C(=C\C=C\c3ccco3)S2)cc1 | 10µM* | ? | 40µM* | 22µM* | ? | nt | ?
Cc1ccccc1-c1nc(Nc2ccncc2)c2ccccc2n1 | nt | nt | nt | nt | -18%[60.1 µM] | nt | nt
O=C(/C=C/c1ccc(-c2ccccc2[N+](=O)[O-])o1)c1ccco1 | ? | ? | 40µM* | ? | ? | nt | 76*
CC1CCN(S(=O)(=O)c2ccc(NC(=O)Cc3cccs3)cc2)CC1 | 14µM* | ? | ? | ? | ? | nt | ?
SMILES | Pol beta inh | Pol iota inh | Pol eta inh-1 | WRN inhibitor | Pol kappa inh-1 | Pol kappa inh-2 | Pol eta inh-2
CCn1c(/C=C/c2ccc(O)c(O)c2)nc2ccccc2c1=O | 22µM* | ? | 14µM* | ? | 79µM* | nt | 67*
CC(=O)[C@@H]1[C@@H]2C(=O)N(Cc3ccccc3)C(=O)[C@@H]2C2c3ccccc3C=CN21 (some centres undefined) | 23% | ? | ? | -6% | 0% | nt | nt
COc1ccc(C(CC(=O)N2CCCC(C)C2)c2c(OC)cc(OC)c3ccc(=O)oc23)cc1 (centres undefined) | -13% | ? | -2% | -9% | -26% | nt | nt
O=C(CSc1nc2ccsc2c(=O)n1NC(=O)c1ccccc1)NCc1ccco1 | ? | 50µM* | 45µM* | ? | 79µM* | nt | ?
CCN(CC)c1ccc(N=Cc2ccccc2[N+](=O)[O-])cc1 | -1% | ? | -13% | -35%[57.1 µM] | -18% | nt | nt
Cc1cc(-c2n[nH]c(=S)n2/N=C/C=C/c2ccco2)n[nH]1 | 40µM* | 18µM* | 45µM* | ? | 89µM* | nt | ?
CC(=O)n1cc(N(C(=O)CCl)c2ccc(Cl)cc2)c2ccccc21 | 15% | ? | 28µM* | -13% | -15% | nt | ?
O=C(NNC(=O)c1cc2ccccc2o1)c1ccc(F)cc1 | nt | 33% | 5% | ? | -16% | nt | nt
O=S(=O)(NCCNC/C=C/c1ccc(Br)cc1)c1cccc2cnccc12 | 8%[57.1 µM] | -1%[58.9 µM] | -6%[57.1 µM] | nt | 5%[19.4 µM] | nt | nt
Cc1ccc2nc(-c3ccc(O)c(O)c3)cn2c1 | 4µM* | 50µM* | 22µM* | -5%[11.6 µM] | ? | nt | ?
CCOc1cccc(=O)c2c(C)n(-c3ccc(C(=O)O)cc3)c(C)c12 | 22µM* | ? | 28µM* | ? | ? | nt | 27*
